EWS-Fli block – EWS/Fli-driven NR0B1 reporter inhibitors, primary screen, A673 cells, NR0B1 luciferase, luminescence, MLPCN library. viability-normalised. inhibition, % at 12.6 µM. AID 651661, 2012. 350,000 tested, 0.67% active;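 active = mean inhibition of at least 50% after viability correction, with every replicate also passing that limit; inconclusive = mean reaches 50% but only one of two replicates passes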;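 note: firefly luciferase signal divided by Alamar Blue viability fluorescence both relative to DMSO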
CFTR F508del cor – F508del CFTR correction, initial screen, CFBE line, single point; CFBE cells, YFP halide quenching; stimulated with forskolin plus potentiator P3; % fluorescence drop versus neutral controls; activity (quench increase), % at 7.58 µM; 350,000 tested, 0.36% active;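 active = mean added fluorescence quench of at least 8% versus neutral control, with both replicates also reaching 8%; inconclusive = only one of the mean or replicate conditions met; inactive = mean below 8% and not both replicates reaching 8%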;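 note: cells transiently co-express mutant CFTR-F508del with the halide-sensitive YFP; corrector assay measuring rescue of mutant channel to the surface after 24 h compound exposure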
Env fusion inh – inhibitors of HIV-1 Env-driven cell-cell fusion, primary screen, HeLa-JRFL effector, CEM21 target cells, luciferase; inhibition, % at 12.3 µM; 360,000 tested, 1.1% active;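 active = mean replicate inhibition score of at least 50 and every replicate individually at or above 50; inconclusive = only one of the two criteria met; inactive = mean below 50 and not all replicates reaching 50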
PAX8 inh HTS – inhibitors of PAX8-driven TPO luciferase reporter, primary screen, RMG-I cells, single concentration. SteadyGlo, 24 h. inhibition, % at 12.6 µM. 360,000 tested, 1.2% active. AID 652154, 2013;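 active = mean replicate inhibition at least 60% with every replicate also reaching 60%; inconclusive = only one of the two criteria is met; inactive = mean below 60% and not all replicates reaching 60%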;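 note: luciferase light reporting Pax8 driven TPO promoter activity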
FXN GAA850 act – FXN promoter activators, primary screen, cell-based, luciferase luminescence, HEK293 lucGAA850 | activation, % at 6 µM | AID 540364, 2011 | 360,000 tested, 0.56% active | HEK293 lucGAA850 FXN promoter luciferase reporter, 24 h; percent of 10 µM SAHA response;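 active = activation above the average of all compounds screened plus 3 SD, cutoff fixed separately per campaign, cut at about 7.5% in these data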
A number is an active result; . = inactive; ? = inconclusive; / = no result shown; ! = not active in a repeat; [ ] = remark or other dose. Hits are enriched below; roughly 2.5% of the tested compounds scored in any of these assays.

SMILES	EWS-Fli block	CFTR F508del cor	Env fusion inh	PAX8 inh HTS	FXN GAA850 act
COc1ccccc1S(=O)(=O)N(C)C[C@H]1OCc2ccccc2-c2ccccc2C(=O)N([C@@H](C)CO)C[C@@H]1C	.	.	.	.	/
Cc1cc2nc(-c3ccc[nH]c3=O)n(Cc3ccc(F)cc3)c2cc1C	.	.	.	.	.
CN1c2ccc(C#Cc3cccnc3)cc2[C@H]2[C@H](CCN2C(=O)C2CCCCC2)[C@H]1CO	.	.	/	.	/
Cc1ccccc1-c1ccc(C2[C@@H]3CN(C(=O)c4ccc(F)cc4)C[C@H]2N3)cc1 (stereo partly drawn)	.	.	/	65!	/
CN(C)C(=O)c1cccc(-c2ccc3n(c2=O)C[C@@H]2N[C@H]3[C@H](C(=O)NC3CCC3)[C@H]2CO)c1	.	/	.	.	/
CN(C)C(=O)c1cccc(-c2cnc3c(NC=O)cc(-c4cccc(C(F)(F)F)c4)cn23)c1	.	.	56	/	.
C[C@@H]1CN([C@H](C)CO)C(=O)c2cc(NS(=O)(=O)c3ccccc3)ccc2O[C@@H](C)CCCCO[C@@H]1CN(C)S(=O)(=O)c1ccc(Cl)cc1	.	.	.	.	/
CSCCC(NC(=O)c1ccccc1)C(=O)NCCc1ccccc1 (stereo not drawn)	.	.	.	.	.
O=C(Nc1ccc(S(=O)(=O)N2CCOCC2)cc1)c1cc(-c2cc(Cl)ccc2O)n[nH]1	59	.	.	76	.
C[n+]1c2n(c3ccccc31)N=C(c1ccc(Cl)cc1)CS2	/	/	.	.	.
CC1=C(C(=O)NC(C)c2ccccc2)C2(CCC(C)CC2)OC1=O (stereo not drawn)	.	.	.	.	.
Cn1cccc1/C=C1\SC(=Nc2ccccc2)NC1=O	.	14.5	.	.	.
Cc1cc(/C=N/NC(=O)C(=O)N2CCCC2)c(C)n1-c1cccc(Br)c1	/	/	/	/	.
Cc1noc(C)c1S(=O)(=O)Nc1ccc2c(c1)C(=O)N([C@@H](C)CO)C[C@@H](C)[C@@H](CN(C)C(=O)Nc1ccc3c(c1)OCO3)O2	.	.	/	/	/
C[C@@H]1CN([C@@H](C)CO)C(=O)Cc2cc(NC(=O)NC3CCCCC3)ccc2O[C@H]1CN(C)CC1CCCCC1	.	.	.	67	/
COc1ccc(N/N=C(\C#N)C(N)=O)cc1	.	/	.	.	.
C/C=C/c1ccccc1[C@@H]1[C@@H](C#N)N(C(=O)CN2CCOCC2)[C@H]1CO	.	.	/	/	/
O=S(=O)(c1ccc(F)cc1)N1CC[C@H]2[C@H](CO)Nc3ccc(-c4ccc(F)cc4)cc3[C@H]21	.	.	/	.	/
C[C@H](CO)N1C[C@H](C)[C@H](CN(C)C(=O)Cc2ccccc2)Oc2cc(-c3ccccc3)ccc2S1(=O)=O	.	/	.	.	/
COc1ccc(-c2cn(CC[C@@H]3CC[C@@H](NC(=O)Cc4ccccn4)[C@@H](CO)O3)nn2)cc1	.	.	.	62.1	/
c1ccc2cc(CCO[C@H]3CCCCO3)ncc2c1	.	.	.	.	.
O=c1[nH]c(-c2ccccn2)nc2sc(-c3ccccc3)cc12	.	.	.	89	.
C[C@@H]1CN([C@@H](C)CO)S(=O)(=O)c2ccc(-c3cccc(C#N)c3)cc2O[C@H]1CN(C)C(=O)c1ccc(F)cc1	.	.	.	/	/
C[C@@H]1CN([C@H](C)CO)C(=O)c2cc(NS(C)(=O)=O)ccc2O[C@@H]1CN(C)S(=O)(=O)c1ccc(F)cc1	.	.	/	/	/
CCc1ccc(OCCNC(=O)c2ccccc2SCc2ccc(F)cc2)cc1	/	/	58	/	.
SMILES	EWS-Fli block	CFTR F508del cor	Env fusion inh	PAX8 inh HTS	FXN GAA850 act
Cc1ccc(C(=O)N/N=C/c2ccc(-c3cccc(C(F)(F)F)c3)o2)cn1	50	.	.	.	.
C[C@H](CO)N1C[C@H](C)[C@H](CN(C)S(=O)(=O)c2ccc(Cl)cc2)OCCCC[C@H](C)Oc2ccc(NS(=O)(=O)c3ccccc3)cc2C1=O	.	.	.	72.3	/
C[C@@H]1CCCCO[C@H](CN(C)C(=O)C2CCCCC2)[C@@H](C)CN([C@H](C)CO)C(=O)c2cc(NS(=O)(=O)c3ccc(Cl)cc3)ccc2O1	.	.	.	.	/
CCN(CC)C1Oc2cc3c(cc2C(c2cccc(OC)c2O)C1C)OCO3 (stereo not drawn)	.	.	.	.	.
COCC(=O)Nc1ccc2c(c1)OC[C@H](C)N(C(=O)C1CCCC1)C[C@@H](C)[C@@H](OC)CN(C)C2=O	.	.	.	.	/
Cc1nc(SCC(=O)N2CCOCC2)c2c(C)c(C)sc2n1	.	.	.	.	.
CCCOc1ccc(/C=C/C(=O)Nc2ccc([N+](=O)[O-])cc2)cc1	/	/	68.4	.	.
COc1ccc(N(CC(=O)NCCSC2CCCCC2)S(=O)(=O)c2ccccc2)c(OC)c1	.	.	64.1	.	.
C[C@@H]1CCCCO[C@H](CN(C)Cc2ccc(C(F)(F)F)cc2)[C@@H](C)CN([C@@H](C)CO)C(=O)c2cc(NC(=O)Nc3ccc(F)cc3)ccc2O1	.	.	.	92	/
O=C(Cc1ccccn1)NCC[C@H]1CC[C@@H](NC(=O)c2ccccc2F)[C@H](CO)O1	.	.	.	.	/
COc1ccc(-c2cn(CC[C@H]3CC[C@H](NC(=O)Cc4ccccn4)[C@@H](CO)O3)nn2)cc1	.	.	.	85.7	/
Cc1noc(C)c1CSCC(=O)Nc1nc(-c2ccc(F)c(F)c2)cs1	.	.	61	.	.
O=C(CCl)N1c2ccccc2CCc2ccccc21	84	.	.	.	.
Cc1cc(N/N=C/c2ccc(O)cc2O)nc(-n2nc(C)cc2C)n1	/	/	56	.	.
CCOc1ccc(-c2cc(CCCC(=O)NCc3ccco3)no2)cc1	71	.	.	.	.
COc1ccccc1CNC(=O)Cn1cnnn1	.	11.6	.	.	.
O=C(c1[nH]ncc1-c1cccc(Br)c1)C1CO1 (stereo not drawn)	.	11	.	.	.
COC(=O)C1(C(=O)OC)C[C@H](c2ccc(OC)cc2)N(Cc2ccccc2OC)[C@@H]1c1cccs1	.	.	92	.	/
COc1ccc(-c2ccc3c(c2)[C@@H]2[C@@H](CCN2S(=O)(=O)c2ccc(F)cc2)[C@@H](CO)N3C)cc1	.	.	/	.	/

Screening results: PubChem, several laboratories
